PGK inhibitor: inhibitors of T. brucei phosphoglycerate kinase; AID 602233; 380,000 tested, 0.043% active; P07378; Potency, µM (highest dose often 57.5 µM), without a hit: at the highest dose activity change, negative = inhibition, actives largely listed as inhibitors; PGK/GAPDH coupled, Kinase-Glo luminescence, 60 min; further: potency means the concentration at half of the fitted maximal effect; nearly all actives have a fitted effect of over 60% in size
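Recombinant glycosomal PGK reaction used 1,3-bisphosphoglycerate generated in-well by GAPDH (100nM final) in 100mM TEA pH 7.6, 5mM MgCl2, 0.01% Tween-20. After 60 minutes at room temperature, ATP was read by Kinase-Glo Plus luminescence end-point.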
KAT2A inh: blocks human GCN5L2 histone acetyltransferase; Potency, µM (highest dose often 58.9 µM), without a hit: top-dose activity change, negative = inhibition, usual class: inhibitors; Q92830; 390,000 tested, 0.21% active; GCN5L2 HAT assay, ThioGlo1 CoA-SH fluorescence; further: potency means the concentration at half of the fitted maximal effect
Target sequence (Q92830 whole entry, looked up): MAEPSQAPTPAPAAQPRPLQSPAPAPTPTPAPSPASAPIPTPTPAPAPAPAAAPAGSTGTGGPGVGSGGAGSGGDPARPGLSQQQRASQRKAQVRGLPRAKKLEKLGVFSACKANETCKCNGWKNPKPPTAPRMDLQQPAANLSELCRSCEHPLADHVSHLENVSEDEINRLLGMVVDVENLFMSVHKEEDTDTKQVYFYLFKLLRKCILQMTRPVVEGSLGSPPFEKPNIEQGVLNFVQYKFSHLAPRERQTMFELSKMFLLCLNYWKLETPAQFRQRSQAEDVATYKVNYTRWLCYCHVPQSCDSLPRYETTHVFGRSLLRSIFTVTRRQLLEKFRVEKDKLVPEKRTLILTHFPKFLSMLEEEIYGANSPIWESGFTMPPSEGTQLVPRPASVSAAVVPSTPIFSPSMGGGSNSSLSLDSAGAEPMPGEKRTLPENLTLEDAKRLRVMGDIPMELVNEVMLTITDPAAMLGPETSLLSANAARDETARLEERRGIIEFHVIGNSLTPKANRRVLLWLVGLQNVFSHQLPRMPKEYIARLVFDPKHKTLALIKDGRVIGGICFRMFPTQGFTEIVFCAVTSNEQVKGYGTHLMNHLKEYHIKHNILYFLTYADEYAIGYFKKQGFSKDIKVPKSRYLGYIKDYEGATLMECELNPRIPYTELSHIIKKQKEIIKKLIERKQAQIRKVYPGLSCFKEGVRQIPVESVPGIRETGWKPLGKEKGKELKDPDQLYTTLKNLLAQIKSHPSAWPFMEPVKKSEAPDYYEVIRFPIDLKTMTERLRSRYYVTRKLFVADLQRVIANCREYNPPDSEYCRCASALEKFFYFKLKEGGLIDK
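Compounds, pin-transferred from DMSO stocks, meet 20nM GCN5L2 for 15 min before the reaction begins with H3(1-25) peptide (75uM) and acetyl-CoA (70uM). Thiol-reactive ThioGlo1 reports CoA release over 20 min at room temperature.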
PI4K2A inh: blocks human PI4K2A kinase activity; activity change, negative = inhibition, % at 76.9 µM; 420,000 tested, 0.13% active; purified PI4K2A, ADP-Glo luminescence, 1 h; stronger effect = lower value; Q9BTU6; AID 1346378; in the data active means activity change below about -50%; inconclusive means mostly about -30% to -49%;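 further: -100% = wells without enzyme as full effect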
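In this quantitative HTS, ADP production by PI4K2A was quantified luminescently after 1 h at ambient temperature; 100 microM adenosine served as plate-quality control.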
Pin1 inh: blocks the human prolyl isomerase Pin1; Q13526; Pin1 FP peptide displacement, HiFluor488, 10 min; Potency, µM (series often up to 115 µM), for inactives: at the top dose activity, negative = inhibition, hits mostly inhibitors; 390,000 tested, 0.009% active; active means well fitted inhibition curve with a large enough effect in the polarisation, with a control signal flat, not every such curve was filed as active; inconclusive means small, poorly fitted or top-dose-only effect, or effect the other way, or a change in a side signal; inactive means no such curve, though single readings can be large or run the other way; the % refers to the polarisation; further: potency means the concentration at half of the fitted maximal effect
PI5P4Ka inh: blocks human PI5P4K alpha kinase activity | PI5P4Kalpha enzyme, ADP-Glo luminescence, 60 min; stronger effect = lower value | P48426 | max response, % | 330,000 tested, 1.2% active; active means max response of -50% or lower; inconclusive means between -30% and -50%; inactive means -30% or higher; further: value at the top dose of about 77 µM
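Luminescence from ADP-Glo served as readout of PI5P4Kalpha activity in a qHTS format. Reaction: enzyme, substrate, compound, ATP at 5 microM final, 60 min at RT.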
RGS12 GoLoco inh: RGS12 GoLoco-Gai1 interaction inhibition; P63096; Gai1:RGS12 GoLoco peptide FP, rhodamine, 10 min; Potency, µM (titrated, usually from 61.6 µM), for the others: at the top dose activity, negative = inhibition, actives largely listed as inhibitors; 230,000 tested, 0.44% active; active means well fitted inhibition curve with a large enough effect, not every such curve was filed as active; inactive means no such curve, though single readings can be large or run the other way; further: potency means the concentration at half of the fitted maximal effect; nearly all actives have a fitted effect of over 30% in size
* hit, by the source's call; i = inactive; ? = inconclusive; . = not tested or not shown; [ ] = dose if it differs, or a comment. Only some compounds are listed: those with a hit (about 1.2% of all), similar ones and a draw of the others. Unless noted, the call rests on the fitted dose curve; in most records, active means well fitted curve in the direction sought with a large enough effect; inconclusive means small, poorly fitted or top-dose-only effect, or another doubt; inactive means no such curve, though single readings can be large; an effect the other way counts as inactive or inconclusive. Unless noted, on the % scale 0 is the no-effect control and ±100 the full control effect.

SMILES | PGK inhibitor | KAT2A inh | PI4K2A inh | Pin1 inh | PI5P4Ka inh | RGS12 GoLoco inh
O=C1c2cccnc2-c2ncccc21 | -3.2% | -3.4% | 2.9 | 1.2% | 1.0 | -7.0%
O=c1[nH]c(/C=C\c2cccs2)nc(O)c1[N+](=O)[O-] | -6.5% | -5.1% | -0.7 | . | -65.7* | 4.3%
O=C(N/N=C\c1ccco1)c1cncc(Br)c1 | . | -8.8% | . | . | . | 10.6%
Cc1ccc(C)c(NC(=O)c2ccc(OCc3c(C)noc3C)cc2)c1 | 5.9% | -3.5% | -1.2 | -7.0% | -0.4 | .
CCCC1=[N+](CC)CCn2c(C)ccc21 | -3.4% | -12.1% | 0.0 | 1.8% | . | 12.6µM*
O=C(NCc1ccc(Cl)nc1)c1csc([C@@H]2O[C@H](CO)[C@H](O)[C@H](O)[C@H]2O)n1 | . | . | -2.5 | . | -2.4 | .
COc1cc(/C=N/NC(=O)c2sc(N)c(C#N)c2C)cc(Br)c1O | 2.9% | 18.8% | -2.1 | 16.8% | -73.3* | 16.4%
NSc1nc(N)c2nc(-c3ccccc3)c(-c3ccccc3)nc2n1 | -3.2% | -5.9% | -4.3 | 4.5% | -53.1* | 11.5%
CCC(C)C(Nc1ccc(C(=O)OC)cc1[N+](=O)[O-])C(=O)OC (stereo unspecified) | -3.3% | -2.4% | 0.2 | -1.8% | -0.7 | 0.1%
O=C(CNC(=O)c1ccc(Br)o1)NNC(=O)c1ccc(Cl)cc1 | i | 6.7% | -5.1 | 5.6% | -1.8 | .
CN1Cc2cc(C(=O)c3cc(Cl)cc(CSc4ncccn4)c3O)cnc2NC1=O | . | -7.8% | . | . | . | 44.0%
O=C(Cn1sc2ccccc2c1=O)Nc1ccc(F)cc1 | -2.4% | . | -12.9 | . | -91.5* | .
CC(C)c1ccc(/C=c2\sc3n(c2=O)C(N)=C(C#N)C(c2ccc(C(C)C)cc2)C=3C(N)=O)cc1 (stereo unspecified) | 2.0% | . | 1.5 | 12.8% | ? | .
COc1ccc2nc(-n3c(C)ccc3C)sc2c1 | -7.8% | ? | -5.9 | 12.7% | . | 43.4%
O=C1C(c2ccccc2)=NCCN1C(c1ccc(F)cc1)c1nc2ccccc2[nH]1 (stereo unspecified) | . | . | 1.0 | . | -0.5 | .
C=CC[C@@H](CC(=O)N[C@@H](CO)Cc1ccccc1)C(=O)NC[C@H](OC(=O)[C@@H](CC=C)Cc1ccc(F)cc1)c1ccccc1 | -8.7% | -3.4% | 0.1 | -7.1% | 6.4 | .
Cc1cc(O)c2c(c1)C(=O)c1cccc(O)c1C2=O | . | -7.9% | . | . | . | 3.5%
O=c1c2ccccc2sn1-c1cccc(Cl)c1 | i | . | -15.0 | . | -101.4* | .
O=C(NN=C1CCCC1)c1cccc(O)c1 | 0.2% | 4.2% | -1.0 | -3.2% | -0.4 | .
CCC1=NN2C(=N)/C(=C\c3ccc(OCCOc4ccccc4)c(OC)c3)C(=O)N=C2S1 | . | 0.5% | . | . | . | .
CC(C)CCN1C(=O)c2ccc(C(=O)Nc3ccccc3C(=O)O)cc2C1=O | -0.3% | -17.0% | 0.4 | 0.1% | -60.3* | .
Cc1c(C(=O)Nc2ccc(F)cc2F)sc2nc3n(c(=O)c12)N=C(c1ccccc1)CS3 | 3.2% | -6.0% | -4.2 | 4.7% | . | .
COc1ccc(N(C(=O)c2ccc(S(=O)(=O)N3CCOCC3)cc2)C2C=CS(=O)(=O)C2)cc1 (stereo unspecified) | -4.2% | 2.24µM* | -1.6 | 7.3% | . | 7.4%
Cc1cccc(C=Nc2ccc3c4c(cccc24)CC3)c1O | i | 20µM* | -1.0 | 1.1% | 25.7 | 18.4%
CC(=O)Nc1ccc(-c2cc(N)n(-c3ccccc3)n2)cc1 | -19.5% | 17.6% | -20.6 | 17.9% | -15.4 | 22.7%
SMILES | PGK inhibitor | KAT2A inh | PI4K2A inh | Pin1 inh | PI5P4Ka inh | RGS12 GoLoco inh
Cc1ccc(CNC(=O)CSc2ncc(S(=O)(=O)c3ccc(Br)cc3)c(=O)[nH]2)cc1 | -2.6% | -3.0% | 3.1 | -0.7% | . | .
O=C(COC(=O)c1c2c(nc3ccccc13)/C(=C\c1ccco1)CC2)NC1CCCC1 | -17.7% | . | ? | ? | -55.3* | .
CCOC(=O)COc1ccc(Br)cc1/C=C\c1[nH]c(=O)[nH]c(=O)c1[N+](=O)[O-] | -14.4% | -4.3% | -27.9 | 6.2% | -74.0* | 17.2%
CCn1c(CNC(=O)c2ccccc2F)nnc1SCC(=O)NC1CCCCC1 | . | ? | 3.4 | 15.5% | -5.1 | 10.7%
O=c1[nH]sc2ccccc12 | -2.9% | 8.91µM* | -0.7 | 1.6% | -92.7* | -34.3%
CC(=O)c1ccc(-n2c(-c3cc(-c4ccco4)[nH]n3)n[nH]c2=S)cc1 | i | -10.6% | -0.8 | -12.3% | -56.8* | -1.7%
N#Cc1cccc(NC(=O)CSc2ccc3c4c(cccc24)C(=O)c2ccccc2-3)c1 | 0.3% | -6.0% | 4.4 | ? | -0.2 | 11.2µM*
O=C(CNC(=O)c1ccccc1)N/N=C/C=C/c1ccccc1 | -0.9% | -0.1% | 1.6 | 1.1% | -21.9 | .
Cc1cc(N2Cc3ccccc3C2)ccc1C=O | -3.2% | 0.9% | -9.1 | -3.3% | -29.6 | .
COc1ccc(CCNC(=O)c2cccc(S(=O)(=O)NC(C)c3ccccc3)c2)cc1 (stereo unspecified) | -1.0% | -0.1% | 2.1 | 7.8% | -9.9 | .
CCOc1ccc2nc(N3C(=O)/C(=C/c4ccccc4)NC3=S)sc2c1 | -1.9% | -4.4% | -1.7 | ? | -54.1* | .
COc1cc(C(=O)NCCOc2ccccc2C)cc(OC)c1OC | 4.1% | -6.2% | -2.5 | 2.4% | 12.0 | .
C/C=C(\C)CN1CCN(c2ccccc2)CC1 | 2.8% | 31.6µM* | 6.0 | 1.8% | 0.1 | -14.8%
CC1CC1C(=O)N(C)CC(=O)Nc1ccccc1Br (stereo unspecified) | -5.1% | -3.7% | 0.7 | 1.9% | 1.5 | .
N#Cc1ccccc1NC(=O)C(=O)NCCCN1CCCC1=O | i | 1.0% | -3.2 | -7.2% | -5.3 | .
CC1=NN(c2ccc(Br)cc2)C(=O)/C1=C/c1ccc(-c2ccccc2C(=O)O)o1 | -15.7% | 4.8% | -50.2* | . | 3.4 | .
NC1=C(Cl)C(=O)c2ccccc2C1=O | -4.0% | . | -8.6 | -6.8% | -55.7* | .
CCNC(=O)c1c(NC(=O)c2cc(=O)c3ccc(C)c(C)c3o2)sc2c1CCCC2 | -5.7% | -6.5% | 1.5 | -2.8% | . | .
c1cc(SSc2ccncc2)ccn1 | -5.2% | ? | -5.9 | 3.6% | -70.5* | .
O=C(N/N=C/c1coc2ccccc2c1=O)c1cc(O)cc(O)c1 | -1.0% | -7.8% | -4.7 | -0.3% | -54.0* | 6.9%
COc1cc(/C=N/NC(=O)CC#N)cc(Br)c1O | -2.7% | -6.5% | -0.6 | ? | ? | 3.0%
COCCCn1c(SCC(=O)Nc2oc(C)c3c(C)n[nH]c(=O)c23)nc2ccccc2c1=O | 1.5% | 1.4% | 1.4 | -1.7% | -9.3 | .
COc1cc(CC(NC(C)=O)C(=O)NC2CCN(S(=O)(=O)c3ccc(NC(C)=O)cc3)CC2)cc(OC)c1 (stereo unspecified) | -2.5% | -13.9% | 0.0 | -8.6% | 5.8 | .

High-throughput results deposited in PubChem by National Center for Advancing Translational Sciences (NCATS).
